Assay outcomes from PubChem BioAssay.
BJeLR lethal = BJeLR cell viability loss; inhibition, % (test concentration not listed); BJeLR (HRASV12) viability, CellTiter-Glo ATP luminescence, 48 h; AID 1554; actives 0.17% (n = 300,000); in the data active = inhibition above about 50%
Sa RN4220 lethal = S. aureus RN4220 growth inhibition | actives 0.33% (n = 330,000) | inhibition, % (concentration not given with the values) | OD600, 16 h; in the data active = inhibition above about 85%;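 note: plate controls were untreated cells for no effect and reference antibiotic for full effect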
PrPC TRFRET = cell surface PrPC inhibition, primary TR-FRET screen; actives 0.43% (n = 370,000); inhibition, % at 13.8 µM; AID 720596; TR-FRET read-out; P04156; in the data active = inhibition above about 24%; note: 0% = median of the test wells and 100% = reference compound wells
ugtP null kill = growth inhibition of S. aureus ugtP deletion strain | S. aureus RN4220 ugtP deletion, OD600 growth, 16 h | growth inhibition, % (test concentration not listed) | actives 0.54% (n = 330,000) | AID 1259309; in the data active = growth inhibition above about 68%;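 note: plate controls were untreated wells for no effect and antibiotic for full effect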
Starred values were filed as active, the others as inactive; · = no result shown. A selection: hits, their analogues and other compounds. The true share with any hit is near 0.95%.

SMILES	BJeLR lethal	Sa RN4220 lethal	PrPC TRFRET	ugtP null kill
COC1C=CO[C@@]2(C)Oc3c(C)c(O)c4c(O)c(c5c(nc6cc(C)ccn65)c4c3C2=O)NC(=O)C(C)=CC=CC(C)C(O)C(C)C(O)C(C)C(OC(C)=O)C1C (some centres not stated)	·	99*	·	99*
CCCCCCCn1c2c(c(=N)c3c1CCC3)CCCC2	10	11	21	99*
COc1ccc(NC(=O)/C(Cl)=C(/Cl)S(=O)(=O)Cc2ccccc2)cn1	-30	11	94*	20
C=C(C)C(=O)N1CC2(CC(c3cccc(NC(=O)COc4ccc(Cl)cc4)c3)=NO2)CC1C(N)=O (configuration not stated)	·	-2	·	0
O=C(Nc1ccccc1Cl)C(Cl)=C(Cl)S(=O)c1ccccc1 (configuration not stated)	·	101*	·	100*
O=c1c2ccccc2nc(/C=C/c2ccccc2)n1-c1ccccc1O	-16	96*	9	97*
O=[N+]([O-])c1cc(Cl)ccc1N1CCN(c2ccccc2O)CC1	6	-1	-7	26
N#CCC(=O)NN=Cc1ccc(OC/C=C/c2ccccc2)cc1	·	1	·	-12
O=C(CSc1ccccc1Cl)N1CCC(c2nc3ccccc3s2)CC1	-7	96*	13	97*
O=C1NC(=S)SC1=Cc1ccccc1Br	·	100*	-11	100*
COc1ccc(-c2nc(-c3ccc4c(c3)OCO4)[nH]c2-c2ccc(OC)cc2)cc1	-5	16	22	87*
COc1cccc(N2CCN(C(=O)COc3cc(=O)n(C)c4ccccc34)CC2)c1	·	·	-4	·
CN(C)c1ncc(S(=O)(=O)c2ccc(Cl)cc2)c(-c2ccccc2)n1	2	10	12	16
O=C(NN=Cc1cccc([N+](=O)[O-])c1)c1cc2ccccc2o1	·	1	·	-1
O=C(Nc1ccc(Cl)c([N+](=O)[O-])c1)C(Sc1ccccc1)c1ccccc1 (configuration not stated)	9	86*	7	99*
O=C(Cn1cc(COc2ccc(Br)cc2)nn1)c1ccc(O)cc1	·	·	13	·
CC(C)COc1ccc(Cc2cnc(N)nc2N)cc1	7	16	3	97*
CC(=O)NC(c1cccs1)c1cc([N+](=O)[O-])c2cccnc2c1O (configuration not stated)	20	53	-5	39
Cc1c(-n2c(O)c(C3=c4ccccc4=NC3=O)sc2=O)c(=O)n(-c2ccccc2)n1C	10	6	-6	12
Cc1nn(-c2ccccc2)c2c1C1(C(=O)N3c4c(cccc41)C(C)CC3(C)C)C(C#N)=C(N)O2 (configuration not stated)	-15	96*	-4	92*
O=C(NCCN1CCCC1)c1ccc(Cn2c(=S)[nH]c3cc4c(cc3c2=O)OCO4)cc1	4	6	-4	-10
C[C@@H]1C=CC(=O)O[C@@H]1c1ccc(C(F)(F)F)cc1	92*	·	·	·
CCCC(CN1CCCC1CN1C(N)=NCC1Cc1ccccc1)N1CC(Cc2ccccc2)N(CCCC2CCCC2)C1=N (configuration not stated)	·	101*	·	101*
COc1ccc(-n2c(SCc3ccc([N+](=O)[O-])cc3)nnc2-c2ccccc2)cc1	11	5	1	36
CCOCCCNC(=O)c1cc(Cl)c(NC(=O)C2=C(C)OCCS2)cc1OC	3	14	4	-2
SMILES	BJeLR lethal	Sa RN4220 lethal	PrPC TRFRET	ugtP null kill
Cc1ccc(-c2nc3ccccc3nc2-c2ccccc2)cc1	-1	-2	-9	86*
CC(=NO)c1ccc2c(c1)OCCOCCOc1cc(C(C)=NO)ccc1OCCOCCO2	·	5	·	-5
COC(=O)c1cc(Br)c(=O)n(-c2ccccn2)c1	-6	4	7	4
ClC1=C(Cl)C(Cl)=C(Cl)C1=C/C=C/c1ccccc1	89*	4	-9	-3
CC(C)(C)OC(=O)NN=Cc1ccc[nH]1	·	4	·	-2
O=C(/C=C/c1ccco1)Nc1ccccc1N1CCCC1	-6	6	-11	10
Cc1ccc(-c2nnc(NC(=O)c3ccc([N+](=O)[O-])o3)o2)c(C)c1	-6	-3	0	92*
O=C(NC(=S)Nc1ccc(N2CCOCC2)cc1)c1ccc2c(c1)OCCO2	11	1	-1	34
CC#CCN1c2ccccc2[C@]23CC(C(=O)OC)N(C(=O)NC4CCCCC4)C2=NC(C(=O)OC)=C(C(=O)OC)C13 (some centres not stated)	·	5	·	10
COc1cc(C(=O)NN=Cc2ccc3c(c2)c2ccccc2n3C)ccc1O	·	91*	·	86*
CN1CCN(c2ccc(NC(=S)NC(=O)c3cccc4c(Br)cccc34)cc2)CC1	-8	-1	3	56
COc1ccc([N+](=O)[O-])cc1N(CC(=O)NCCSc1ccc(C)cc1)S(C)(=O)=O	-11	-2	-12	-8
Cc1ccc(Cn2ccc(=O)c(Cc3c(Cl)cccc3Cl)c2C)cc1	1	100*	5	101*
O=C(NN=Cc1c(Cl)cccc1Cl)C(=O)NC1CC1	·	16	·	10
COc1cc(Cl)c(C)cc1NC(=O)CSc1cc(Cl)ccc1Cl	5	1	6	95*
O=C(NCc1cccnc1)c1ccc([N+](=O)[O-])cc1	-3	5	-19	12
COc1ccc(C=NNC(=O)Cc2cc(OC)c(OC)cc2[N+](=O)[O-])cc1	·	3	·	1
COc1ccc(Cl)cc1C(=O)NNC(=S)NC(=O)c1cc(-c2ccc(Cl)cc2)nc2ccccc12	11	115*	0	57
CC(=O)OCC1=C(C(=O)O)N2C(=O)C(NC(=O)C(C)Cn3cc(Cl)cn3)C2SC1 (configuration not stated)	1	100*	-4	100*
CC1CN(C(=O)c2cc3cc(Br)ccc3[nH]2)CC(C)O1 (configuration not stated)	-2	14	3	8
C=C(C)CNC(=S)NNC(=O)CCn1c2ccc(Cl)cc2c2cc(Cl)ccc21	-7	93*	-4	43
Cc1cccc(OCC(=O)NN=Cc2cccn2C)c1C	·	6	·	-4
O=C(CSc1ccc2ccccc2n1)NN=Cc1ccc(O)cc1	·	5	·	3
CCOc1ccc2nc(N3C(=O)/C(=C/c4ccccc4)NC3=S)sc2c1	-4	8	10	94*
O=S(=O)(c1ccc(Cl)cc1)c1snnc1-c1ccccc1	96*	3	7	0
SMILES	BJeLR lethal	Sa RN4220 lethal	PrPC TRFRET	ugtP null kill
CC(C)Sc1cc(N2CCOCC2)nc(-c2ccc(Cl)cc2)n1	-5	6	-5	2
CC(C)c1ccc(C2C3=C(COC3=O)Nc3cc4c(cc32)OCO4)cc1 (configuration not stated)	58*	3	17	8
COc1ccccc1N(CC(=O)NN=C(C)c1ccc(F)cc1)S(=O)(=O)c1ccccc1	·	1	·	-5
CS(=O)(=O)c1ccccc1-c1nnc(NC(=O)c2ccc(S(=O)(=O)N3CCCC3)cc2)o1	-2	9	1	-2
O=C(c1ccc(O)c(Br)c1)c1cc(Br)ccc1O	·	77	-6	84*
CC1COc2c(N3CCN(C)CC3)c(F)cc3c(=O)c(C(=O)O)cn1c23 (configuration not stated)	-4	100*	9	99*
O=C(CCCCCNC(=O)c1ccccc1)NN=Cc1ccc(O)cc1O	·	-8	·	-4
CC(=O)OCCN(C)c1cc(SC(C)C)c2nonc2c1[N+](=O)[O-]	4	2	-28	9
CC[n+]1ccccc1/C=C/c1ccc(N(C)C)cc1	26	2	-14	7
Oc1ccc(N=Nc2ccc3ccccc3c2)cc1	7	99*	-2	99*
CCCc1cc(=O)n2[nH]cc(-c3ccc(Cl)cc3)c2n1	12	99*	3	99*
Clc1ccc(C2C3CN(Cc4cccnc4)C(c4ccccc4)C34CC2(c2cccnc2)C4)cn1 (configuration not stated)	·	4	·	10
COc1ccc(-c2ccc3c(n2)CCCN3S(=O)(=O)c2ccccc2)cc1	·	·	3	·
O=C(Nc1nnc(-c2ccc3c(c2)OCCO3)o1)c1ccc(Cc2ccccc2)cc1	9	99*	0	100*
